Experiment in all cases: glycan array binding signal (z-score within array); higher = stronger binding
What all share (settings): glycan notation: IUPAC condensed, linker removed

The target of experiment [1] is GalNAc(b1-3)Gal. The method, boiled down:
(§1)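 From the Consortium for Functional Glycomics database, 3228 arrays were curated, keeping only those whose protein sequence was available. Binding is given as a within-array Z-score averaged across arrays sharing a protein sequence and across linkers. Negative Z-scores can be read as non-binding.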

For experiment [2], the target named is GalNAc(b1-4)GlcNAc6S. The method, boiled down: as §1
The target of experiment [3] is Glc(a1-6)Glc(a1-6)Glc(a1-6)Glc. The method, boiled down: as §1
The target in experiment [4] is GlcNAc(b1-2)Man(a1-3)[GlcNAc(b1-2)Man(a1-6)]Man(b1-4)GlcNAc(b1-4)GlcNAc. The method, boiled down:
as §1

The target of experiment [5] is GlcNAc(b1-3)Gal. The method, boiled down: as §1
Experiment [6] deals with GlcNAc(b1-3)Gal(b1-4)GlcNAc(b1-3)Gal(b1-4)GlcNAc(b1-2)Man(a1-3)[GlcNAc(b1-3)Gal(b1-4)GlcNAc(b1-3)Gal(b1-4)GlcNAc(b1-2)Man(a1-6)]Man(b1-4)GlcNAc(b1-4)GlcNAc. The essentials:
as §1

Experiment [7] addresses GlcNAc(b1-3)Gal(b1-4)GlcNAc(b1-3)Gal(b1-4)GlcNAc(b1-3)Gal(b1-4)GlcNAc(b1-3)Gal(b1-4)GlcNAc(b1-2)Man(a1-3)[GlcNAc(b1-3)Gal(b1-4)GlcNAc(b1-3)Gal(b1-4)GlcNAc(b1-3)Gal(b1-4)GlcNAc(b1-3)Gal(b1-4)GlcNAc(b1-2)Man(a1-6)]Man(b1-4)GlcNAc(b1-4)GlcNAc. The essentials: as §1
For experiment [8], the target named is GlcNAc(b1-3)Gal(b1-4)GlcNAc(b1-3)Gal(b1-4)GlcNAc(b1-3)Gal(b1-4)GlcNAc(b1-3)Gal(b1-4)GlcNAc(b1-2)[GlcNAc(b1-3)Gal(b1-4)GlcNAc(b1-3)Gal(b1-4)GlcNAc(b1-3)Gal(b1-4)GlcNAc(b1-3)Gal(b1-4)GlcNAc(b1-6)]Man(a1-6)[GlcNAc(b1-3)Gal(b1-4)GlcNAc(b1-3)Gal(b1-4)GlcNAc(b1-3)Gal(b1-4)GlcNAc(b1-3)Gal(b1-4)GlcNAc(b1-2)Man(a1-3)]Man(b1-4)GlcNAc(b1-4)[Fuc(a1-6)]GlcNAc. The method, boiled down:
as §1

Experiment [9] concerns the target Kdn(a2-3)Gal(b1-3)GalNAc. The method, boiled down: as §1
Experiment [10] addresses Man(a1-3)[Man(a1-6)]Man. The essentials:
as §1

Experiment [11] has as its target Neu5Ac(a2-3)Gal(b1-3)[Neu5Ac(a2-6)]GalNAc. The method, boiled down:
as §1

In experiment [12] the target is Neu5Ac(a2-3)Gal(b1-4)[Fuc(a1-3)]GlcNAc(b1-6)[Neu5Ac(a2-3)Gal(b1-3)]GalNAc. The essentials:
as §1

Experiment [13] has as its target Neu5Ac(a2-3)GalNAc(b1-4)GlcNAc. The essentials: as §1
The target of experiment [14] is Neu5Ac(a2-6)Gal(b1-4)GlcNAc(b1-2)Man(a1-3)[Neu5Ac(a2-6)Gal(b1-4)GlcNAc(b1-2)Man(a1-6)]Man(b1-4)GlcNAc(b1-4)[Fuc(a1-6)]GlcNAc. The essentials: as §1
For experiment [15], the target named is Neu5Ac(a2-6)Gal(b1-4)GlcNAc(b1-3)Gal(b1-4)GlcNAc. The method, boiled down: as §1
The target in experiment [16] is Neu5Ac(a2-6)Gal(b1-4)GlcNAc(b1-6)GalNAc. The method, boiled down:
as §1

Experiment [17] addresses Neu5Ac(a2-6)Gal(b1-4)GlcNAc(b1-6)[Gal(b1-3)]GalNAc. The essentials: as §1
The target of experiment [18] is Neu5Gc(a2-3)Gal(b1-4)Glc. The essentials:
as §1

Experiment [19] addresses Neu5Gc(a2-6)Gal(b1-4)GlcNAc. The method, boiled down: as §1
Experiment [20] addresses Neu5Gc(a2-8)Neu5Gc(a2-3)Gal(b1-4)GlcNAc(b1-3)Gal(b1-4)GlcNAc. The method, boiled down: as §1

This is one part of a sample in which the strongest signals are shown more often than they occur.

B1: LSL-150 (Laetiporus sulphureus), Q7Z8V1 (protein)
chain: MTDIYIPPEGLYFRLLGFASRQVIFARNSPSPDVGLSPVNDQATDQYFSLIYGTGEHAGLYAIKSKATGKVLFSRRPAEPYVGQIDGDGRYPDNWFKIEPGKTYLSKYFRLVQPSTGTALVSRTHLQPYFWNHPQTEVFDDQYFTFLFEDHHHHHH
Consider B1, for which the “glycan array binding signal (z-score)” value in experiment [1] is -0.207; in experiment [2], -0.203; in experiment [3], -0.207; in experiment [4] it was -0.205; in [5] it was -0.195; in [6], 0.937. Moreover, the “glycan array binding signal (z-score)” value in experiment [7] is 5.26; in [8] it was 7.09; in experiment [9], -0.201; in [10], -0.2; in experiment [11], -0.208; in experiment [12], -0.203. For the same molecule, the “glycan array binding signal (z-score)” value in experiment [13] is -0.213; in experiment [14], -0.208; in experiment [15], -0.079; in experiment [16], -0.203; in [17], -0.194; in experiment [18] it was -0.205. Moreover, the “glycan array binding signal (z-score)” value in experiment [19] is -0.206; in [20] it was -0.196.

(Values after the supplement of paper PMC8728848.)
